# Measurements published in PubChem BioAssay AID720517 (National Center for Advancing Translational Sciences (NCATS), 2013).
# Records with an inconclusive call do not appear. Where a call stands in place of a potency, no number is given. Active and inactive are the calls of the source. The call rests on the fitted dose curve; in most records, active means well fitted activation curve with a large enough effect; inconclusive means small, poorly fitted or top-dose-only effect; inactive means flat fitted curve, though single readings scatter.
# Test: qHTS for Inhibitors of Cell Surface uPA Generation: FP59 Counterscreen for Cherry-picked Compounds
# Conditions: FP59 anthrax toxin cytotoxicity counterscreen, cells; series mostly up to 115 µM
# Potency means the concentration at half of the fitted maximal effect.
row,SMILES,Potency
1,COc1cc(CNCc2ccc3c(c2)OCO3)c([N+](=O)[O-])cc1OC,inactive
2,N#Cc1ccccc1Sc1ccccc1C(=O)Nc1ccc(Br)cc1,inactive
3,O=C(O)CCc1nn2c3ccccc3n(CC(=O)O)c2nc1=O,inactive
4,C=CS(=O)(=O)c1ccc(Oc2ccc(S(=O)(=O)C=C)cc2)cc1,52.1 µM (active)
5,OCC1CCCCN1CC(O)COC(c1ccc(F)cc1)c1ccc(F)cc1 (centres undefined),inactive
6,CCOCCOc1cc(NCc2ccccc2)c2ncn(C(C)C)c2c1,inactive
7,CCOC(=O)C1=C(C)N(Cc2ccccc2)C(=O)NC1c1ccc(OC)cc1 (centres undefined),inactive
8,Cc1cc(C)n2c(SCC#N)nnc2n1,inactive
9,O=C1C=CC(O)(c2cc(=O)c3c(O)cc(O)cc3o2)C=C1,14.7 µM (active)
10,O=C(CSc1ccc([N+](=O)[O-])cn1)Nc1nccs1,inactive
11,Cc1cc(C)n(C(=O)c2cccc([N+](=O)[O-])c2)n1,inactive
12,CCCc1nn2c(=O)cc(CSCC(=O)Nc3ccccc3)nc2s1,inactive
13,O=C(NCc1ccc2c(c1)OCO2)c1ccccn1,inactive
14,CS/C(=C\[N+](=O)[O-])Nc1ccccc1,inactive
15,CN(C)CCNC(=O)Nc1ccc([N+](=O)[O-])cc1,inactive
16,COc1cc(C(C)=O)ccc1OCc1cn(CC(=O)c2ccc(O)cc2)nn1,inactive
17,CCN(C(=O)CSc1ncnc2sccc12)c1c(N)n(Cc2ccccc2)c(=O)[nH]c1=O,inactive
18,S=C(Nc1ccccc1Oc1ccccc1)NC1CCCC1,inactive
19,O=C(NCCN1CCOCC1)c1ccc2c(c1)N(Cc1ccc(Cl)cc1)CCS2,inactive
20,COc1cc(CN2CCNC(=O)C2CC(=O)NCCCC2CCCC2)cc(OC)c1 (centres undefined),inactive

row,SMILES,Potency
1,CC(=O)c1ccc2c(c1)c1ccccc1n2CC(C)C,inactive
2,O=C(O)c1ccc(-n2nnnc2SCc2cccc(Br)c2)cc1,inactive
3,O=C(NCC1CCCO1)c1c(O)c2cccc3c2n(c1=O)CCC3 (centres undefined),inactive
4,O=[N+]([O-])c1ccc(SCc2ccncc2)nc1,inactive
5,COc1ccc(CC(=O)Nc2nc(C)cs2)cc1OC,inactive
6,Cc1nnc2ccc(-c3ccc(NS(=O)(=O)c4ccc(Cl)s4)cc3)nn12,inactive
7,CN(CC(=O)NCCCn1ccnc1)S(=O)(=O)c1ccc(Cl)cc1,inactive
8,Cc1cccc(N2C(=O)N3[C@H](c4ccc(F)cc4)[C@@H]4C(=O)N(C5CCCCC5)C(=O)[C@@H]4[C@]3(Cc3ccc(Cl)cc3)C2=O)c1,inactive
9,CCOc1ccc(NS(=O)(=O)c2coc(C(N)=O)c2)cc1,inactive
10,CCOC(=O)c1c(NC(=O)CC2SC(N)=NC2=O)sc2c1CCC(C)C2 (centres undefined),inactive
11,Cc1cccc(C(=O)NCC(=O)OCC(=O)NC2CCCCCCC2)c1,inactive
12,CCCCCN(C(=O)CCC(=O)OCCOc1cccc(Cl)c1)c1c(N)n(CCCC)c(=O)[nH]c1=O,inactive
13,CCN(C(=O)c1c(C)noc1C)c1c(N)n(Cc2ccccc2)c(=O)[nH]c1=O,inactive
14,COc1ccccc1N1CCN(C2CC(=O)N(c3ccccc3)C2=O)CC1 (centres undefined),inactive
15,C=CCn1c(C)cc(C(=O)COC(=O)/C=C/c2cccc(OC)c2)c1C,inactive
16,NC(=O)CC(NC(=O)Cc1cccc2ccccc12)c1ccc(N2CCC(Cc3ccccc3)CC2)c([N+](=O)[O-])c1 (centres undefined),inactive
17,CC1(C)CC(=O)C([N+](=O)[O-])=C(NCCCC(=O)O)C1,inactive
18,COc1ccc(NC(=O)Nc2nnc(N3CCCCC3C)s2)cc1OC (centres undefined),inactive
19,O=C(NCCCN1CCCC1=O)c1cccc(Oc2ccccc2)c1,inactive
